The values that follow come from PubChem BioAssay AID1851 (National Center for Advancing Translational Sciences (NCATS), 2009).

Out of some 16,000 compounds screened, about 5,100 (32%) were called active. About 25% were inconclusive and are not listed. Calls come from the whole dose curve; as a rule, active = well fitted curve in the direction sought with a large enough effect; inconclusive = small, poorly fitted or top-dose-only effect, or effect the other way; inactive = no such curve, though single readings can be large or run the other way. This is one part of the list.
% is set by controls: 0 for no effect and ±100 for the full control effect.

The target in the assay is Cytochrome P450 3A4 (Homo sapiens) (UniProt P08684). Put plainly: Cytochrome panel assay with activity outcomes. To be noted: recombinant CYP, pro-luciferin dealkylation, luminescence, p450-cyp3a4; series mostly up to 57.1 µM; activity, negative = inhibition: at the top concentration.
Chain of Cytochrome P450 3A4 (Homo sapiens) (P08684 whole entry, looked up): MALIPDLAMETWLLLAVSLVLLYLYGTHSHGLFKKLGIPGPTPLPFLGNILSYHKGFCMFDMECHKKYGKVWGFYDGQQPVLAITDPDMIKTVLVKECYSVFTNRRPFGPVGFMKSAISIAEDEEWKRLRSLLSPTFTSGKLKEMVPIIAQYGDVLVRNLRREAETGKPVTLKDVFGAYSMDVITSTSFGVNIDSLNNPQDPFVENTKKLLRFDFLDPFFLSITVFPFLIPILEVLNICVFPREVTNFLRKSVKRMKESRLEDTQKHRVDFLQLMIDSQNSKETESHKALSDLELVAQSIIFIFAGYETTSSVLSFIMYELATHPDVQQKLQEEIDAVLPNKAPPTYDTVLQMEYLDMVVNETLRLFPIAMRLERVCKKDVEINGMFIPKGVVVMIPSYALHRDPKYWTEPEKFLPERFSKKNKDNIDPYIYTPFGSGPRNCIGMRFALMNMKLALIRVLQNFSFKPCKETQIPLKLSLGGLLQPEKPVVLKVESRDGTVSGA
Take `CC(=O)NCCNc1nc(-c2ccc(C(=O)N(C)C)cc2)nc2ccccc12`: the “activity, negative = inhibition” value is 3.16% (inactive). In the case of `Cc1cccc(NC(=O)c2ccc([N+](=O)[O-])o2)n1`, the “activity, negative = inhibition” value is 1.23% (inactive). As to `Cc1ccc(S(=O)(=O)N(CCCN2CCCC2=O)Cc2cc3c(C)ccc(C)c3[nH]c2=O)cc1`, the AC50 is 1.12 µM (active).

With `C[C@]12CC[C@H]3c4ccc(O)cc4CC[C@@H]3[C@H]1C/C(=N/O)[C@H]2O`, the “activity, negative = inhibition” value is -4.59% [at 11.4 µM] (inactive).

With `O=S(=O)(O)[C@@H](CO)c1ccccc1` (tested in a mixture with another compound), the activity, negative = inhibition was -1.16% [at 11.4 µM] (inactive). `O=C(c1ccncc1)N1CCC[C@@]2(CCN(c3ccccn3)C2)C1`: the half-maximal activity concentration (AC50) was 7.94 µM (active). For `CCOC(=O)C1CCN(C(=O)C2CCN(S(=O)(=O)N3CCCC3)CC2)CC1`, the “activity, negative = inhibition” value was 6.47% (inactive). Consider `Cc1ccc2c(c1)[C@@H]1CN(C)CC[C@@H]1N2S(=O)(=O)c1ccc(F)cc1`, for which the AC50 is 2 µM (active). On the same count and under the same terms, under `C=CC[N+]1(CC#CCOC(c2ccccc2)c2ccccc2)CCOCC1` stands “inactive”. `O=C(Nc1ccc(-c2csc(-c3ccccc3)n2)cc1)c1ccccc1Cl`: the “activity, negative = inhibition” value is 13.2% (inactive). Consider `Cc1ccc(C(=O)COC(=O)c2ccccc2N2C(=O)C3C4CCC(C4)C3C2=O)cc1C` (stereo unspecified), for which the AC50 was 12.6 µM (active). As to `CCN(CC)c1ccc(NC(=O)c2cccc(F)c2)c(C)c1`, the activity, negative = inhibition was 2.35% [at 2.29 µM] (inactive). Take `O=C(c1ccccc1)c1c[nH]c(C(=O)NCc2cccnc2)c1`: the AC50 was 4.47 µM (active).

With `C[C@@H](/C=C\c1cccc(Oc2ccc(F)cc2)c1)N(O)C(N)=O`, the AC50 was 1 µM (active). Regarding `Cc1cccc(CNc2cc(-c3ccccc3Cl)ncn2)c1`, the AC50 is 15.8 µM (active).

With `CCOc1cc(/C=N/NC(=O)CN2CCCCC2)ccc1OCc1ccccc1`, the activity, negative = inhibition was -6.35% [at 2.29 µM] (inactive). In the case of `O=C(c1ccc(S(=O)(=O)N2CCCCCC2)cc1)N1CCC(CN2C(=O)c3cccc4cccc(c34)C2=O)CC1`, the “activity, negative = inhibition” value was -12.4% (inactive). In the case of `COc1ccc(CNc2ccnc(-c3cccc(NS(C)(=O)=O)c3)n2)c(OC)c1`, the AC50 is 3.98 µM (active). For `O=C(O)c1nnsc1COCc1ccccc1`, the activity, negative = inhibition is -0.287% [at 11.4 µM] (inactive).

With `COc1ccc(Nc2cc(=O)n(C3CCCCC3)c(=O)[nH]2)c(OC)c1`, the AC50 was 12.6 µM (active). As for `CCn1nnnc1SCC(=O)c1ccc2c(c1)OCCO2`, the “activity, negative = inhibition” value is -31% (inactive). For the compound `Cn1c(=O)c(-c2ccc(Cl)cc2)nc2cnc(Nc3ccccc3)nc21`, the “activity, negative = inhibition” value was -6.47% (inactive).

`O=c1[nH]n(-c2cccc(Cl)c2)c2ncccc12`: the “activity, negative = inhibition” value is -16.8% (inactive).

`Cc1ccccc1OC1C(=O)N(Cc2ccc3c(c2)OCO3)C1c1sccc1C` (stereo unspecified): the AC50 is 0.794 µM (active). On to `O=C(C1CCN(S(=O)(=O)c2cccc3nsnc23)CC1)N1CCN(c2ccccc2F)CC1`, for which the “activity, negative = inhibition” value is -3.92% (inactive). In the case of `CC(C)Nc1cc(C(F)(F)F)nc(-c2ccccn2)n1`, the “activity, negative = inhibition” value is -7.62% (inactive). Still for that read-out and setting: under `O=[N+]([O-])c1ccc(Cl)c(-c2ccc(/C=N/c3c(-c4ccco4)nc4ccccn34)o2)c1` stands -6.34% (inactive).

On to `Cc1cc(C(F)F)n2ncc(C(=O)NCc3ccccc3C(F)(F)F)c2n1`, for which the “activity, negative = inhibition” value was 8.24% (inactive). The same measure, in the same setting: under `O=c1ncn(-c2ccccc2F)c2ncccc12` stands 14.6% [at 2.29 µM] (inactive). Turning to `COc1cc(-n2ccnc2SC)c(Cl)cc1Cl`, the AC50 was 14.1 µM (active). For `CC[C@@H]1OC(=O)[C@H](C)[C@H](O[C@@H]2C[C@](C)(OC)[C@H](O)[C@H](C)O2)[C@H](C)[C@H](O[C@@H]2O[C@@H](C)C[C@@H](N(C)C)[C@@H]2O)[C@](C)(O)C[C@H](C)[C@@H]2N[C@H](COCCOC)O[C@H]([C@@H]2C)[C@]1(C)O`, the activity, negative = inhibition was 6.81% [at 25.6 µM] (inactive).

As for `O=C(O)CCC(=O)Nc1ccc(C(=O)N2CCCCC2)cc1`, the “activity, negative = inhibition” value is -1.59% (inactive). On to `COc1ccc(N2CCN(C(CNC(=O)C3CCCCC3)c3cccnc3)CC2)cc1` (stereo unspecified), for which the AC50 was 4.47 µM (active).

On to `Cc1cccc(Nc2ccccc2C(=O)OCC(=O)NCc2ccco2)c1C`, for which the half-maximal activity concentration (AC50) was 15.8 µM (active). Regarding `COc1ccc(NC(=O)CCSc2cc(C)c3ccccc3n2)cc1`, the AC50 was 3.98 µM (active). Regarding `COc1cccc2cc3c(=O)oc4ccccc4c3nc12`, the activity, negative = inhibition was -6.03% [at 2.29 µM] (inactive). Turning to `Cc1cc(NC(=O)CCN2C(=O)C3C4CCC(C4)C3C2=O)c(C)cc1Br` (stereo unspecified), the AC50 is 7.94 µM (active). With `CC(C)(C)c1ccc(CN(Cc2ccco2)Cc2nnnn2C2CCCC2)cc1`, the AC50 is 1.41 µM (active). Regarding `COc1ccc(C(=O)Nc2cccc(/C(C)=N/NC(=O)c3ccc([N+](=O)[O-])cc3)c2)cc1OC`, the activity, negative = inhibition was -28.5% [at 2.29 µM] (inactive). As to `CN(C)c1nccc(N(Cc2ccccc2)Cc2ccccc2)c1C#N`, the AC50 is 12.6 µM (active). With `COc1cc(/C=C(/C#N)c2nc3ccccc3[nH]2)ccc1OCC(=O)Nc1ccccc1C`, the AC50 is 1.26 µM (active). In the case of `C=C(C)c1cccc(C(C)(C)NC(=O)Nc2cc(C)ccc2OC)c1`, the AC50 is 10 µM (active). Turning to `Cc1cc(C)c(S(=O)(=O)Nc2ccccc2C(F)(F)F)c(C)c1`, the AC50 was 2.51 µM (active). Regarding `C=CCn1c(SCC)nc2sc3c(c2c1=O)CCc1ccccc1-3`, the activity, negative = inhibition is -8.25% [at 2.29 µM] (inactive).

In the case of `NOCC(=O)O`, the “activity, negative = inhibition” value was 4.96% (inactive). On the same count and under the same terms, the result for `COc1ccc(-c2nc3cnc(N4CCOCC4)nc3n(CCc3ccccc3)c2=O)cc1` reads -9.07% (inactive).

For orientation: AC50 means the concentration giving half of the maximal activity seen.
